Bioassay records (PubChem BioAssay)
ELG1 genotox – genotoxicity induction in ELG1-luciferase HEK293T cells | Potency, µM (highest dose often 46 µM), inactives show top-dose activity change, positive = activation, most hits filed as activators | 330,000 tested, 1.3% active | AID 504466 | HEK293T ELG1-luciferase reporter, luminescence, 16 h; further: % of control where 0% means no effect; nearly all actives have a fitted effect of over 60% in size
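After overnight (16 hr) compound treatment at 37 °C, ELG1-luciferase HEK293T cells were lysed with ONE-Glo; luminescence quantified 30 min later at room temperature.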
SMN2 splice enh – SMN2 splice variant enhancement; HEK293 SMN2-luciferase splicing reporter, luminescence, 30-36 h; 210,000 tested, 2.8% active; AID 1458; Potency, µM (top dose mostly 46.1 µM), inactives show top-dose activity change, positive = activation, actives largely listed as activators; further: % of control where 0% means no effect; nearly all actives have a fitted effect of over 55% in size
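HEK293 cells carry an SMN2 […]–luciferase reporter in which exon 7 inclusion puts luciferase in frame. Cells were plated 10-12 h before compound addition, then incubated 30-36 h at 37C. ONE-Glo luminescence was read; sodium butyrate at 4.5 mM final served as control.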
Luc counter – Kinase-Glo luciferase inhibition (counter-screen); Q27757; Kinase-Glo luciferase, ATP luminescence, 8 min; Potency, µM (top dose mostly 38.3 µM), for inactives: at the highest dose activity change, negative = inhibition, most hits filed as inhibitors; 200,000 tested, 0.28% active; AID 1379; further: on the % scale 0 is the no-effect control and ±100 the full control effect; nearly all actives have a fitted effect of over 60% in size
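Compound is pinned into ATP-containing buffer (10 uM ATP, imidazole pH 7.2, 7 mM MgCl2). Kinase-Glo luciferase reagent is then added. Light output is recorded following an 8-min room-temperature incubation.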
Rab9 prom act – activators of Rab9 promoter | Huh7 Rab9 promoter-luciferase reporter, luminescence, 24 h | Potency, µM (highest dose often 9.22 µM), inactives show at the highest dose activation, negative = inhibition, actives largely listed as activators | 320,000 tested, 2.8% active; further: % of control where 0% means no effect; nearly all actives have a fitted effect of over 60% in size
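Luminescence read-out: Huh7 cells stably expressing Rab9-luciferase, treated 24 h with compound at 37 °C, then lysed with luciferase reagent for 10 min at ambient before reading.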
FLuc counter – firefly luciferase modulation, counter-screen for miR-21 project. P08659. purified FLuc, Km substrates, luminescence inhibition. Potency, µM (highest dose often 57.5 µM), for the others: at the highest dose activity change, negative = inhibition, most hits filed as inhibitors. 360,000 tested, 6.9% active;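 further: plate controls were vehicle for no effect and reference inhibitor for full effect; nearly all actives have a fitted effect of over 55% in size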
Target sequence (P08659 whole entry, looked up): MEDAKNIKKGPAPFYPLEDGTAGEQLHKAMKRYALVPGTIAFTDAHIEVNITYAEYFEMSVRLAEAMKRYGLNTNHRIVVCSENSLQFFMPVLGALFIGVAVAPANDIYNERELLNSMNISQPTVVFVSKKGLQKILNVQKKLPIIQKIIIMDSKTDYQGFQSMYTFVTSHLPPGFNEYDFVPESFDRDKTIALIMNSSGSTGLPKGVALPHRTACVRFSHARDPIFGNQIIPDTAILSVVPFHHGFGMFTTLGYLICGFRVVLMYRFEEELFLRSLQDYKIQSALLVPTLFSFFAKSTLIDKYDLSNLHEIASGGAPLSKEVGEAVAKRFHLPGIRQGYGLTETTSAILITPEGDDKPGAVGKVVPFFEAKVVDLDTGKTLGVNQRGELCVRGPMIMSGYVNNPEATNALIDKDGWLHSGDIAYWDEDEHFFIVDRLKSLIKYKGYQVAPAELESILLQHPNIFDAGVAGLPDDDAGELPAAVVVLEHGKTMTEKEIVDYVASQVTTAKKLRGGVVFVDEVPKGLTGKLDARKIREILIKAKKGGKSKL
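Purified P. pyralis luciferase, 10 nM final, with Km-level 10 uM D-luciferin and 10 uM ATP in 50 mM Tris acetate pH 7.5, 10 mM Mg acetate, 0.01% Tween-20, 0.05% BSA; 6-point qHTS titration about 60 µM downward; luminescence read.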
NPC1 prom act – activators of NPC1 promoter; Potency, µM (doses to about 9.22 µM), for the others: top-dose activation, hits mostly activators; Huh7 NPC1 promoter luciferase reporter, 24 h; 320,000 tested, 2.4% active; further: % of control where 0% means no effect; nearly all actives have a fitted effect of over 60% in size
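Quantitative HTS used a cell-based reporter: Huh7 cells stably bearing the NPC1 promoter upstream of luciferase were treated with compounds for 24 h, and promoter activation was read as luminescence.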
Starred values were filed as active, the others as inactive; ? = inconclusive; / = no result shown; [ ] = remark or other dose. Sampled rows, rich in hits. Any-hit rate of the full collection: about 7.5%. The call rests on the fitted dose curve; in most records, active means well fitted curve in the direction sought with a large enough effect; inconclusive means small, poorly fitted or top-dose-only effect, or another doubt; inactive means no such curve, though single readings can be large; an effect the other way counts as inactive or inconclusive. Potency means the concentration at half of the fitted maximal effect.

SMILES | ELG1 genotox | SMN2 splice enh | Luc counter | Rab9 prom act | FLuc counter | NPC1 prom act
CCn1c(C)nc2cc(C(=O)NN=Cc3ccccc3OC(F)F)ccc21 | 15% | / | / | / | / | /
CCOc1ccc(NC(C)C(=O)N/N=C/c2cccs2)cc1 (centres undefined) | 2% | 16% | -2% | -2% | -9% | -4%
Cc1nc2sc3c(c2c(=O)n1N)CCC3 | 6% | 19% | 0% | 1% | 7% | 0%
Cc1[nH]n(-c2ccccc2)c(=O)c1N=Nc1cccc(C(=O)O)c1 | ? | / | / | 1.1µM* | 0.27µM* | ?
COc1ccc(CNC(=O)c2cc3sccc3n2Cc2ccc(C)cc2)cc1 | / | 14% | / | / | -12% | /
CC1SC(=S)N(c2ccc(N(C)C)cc2)C1=O (centres undefined) | -6% | / | / | -3% | 3% | -7%
CC(C)(C)c1ccc(C(=O)N/N=C/c2cccc(Cl)c2)cc1 | -6% | 1% | -4% | ? | 4.8µM* | ?
C=CC(C)(O)CC/C=C(\C)CCC=C(C)C (centres undefined) | / | 2% | -2% | / | / | /
Fc1cccc2sc(Nc3nc4ccccc4s3)nc12 | ? | 10µM* | -2% | ? | ? | ?
Clc1ccc(OCc2nc(-c3ccccn3)no2)c(Br)c1 | 0.82µM* | 0.56µM* | -11% | 0.45µM* | 0.21µM* | 0.35µM*
COc1cc(C(=O)Nc2ccc3nc(N4CCN(C)CC4)cc(C)c3c2)cc(OC)c1OC | 11% | / | / | -1% | 24µM* | 5%
COc1ccc(C2CC(=O)N(Cc3ccc(F)cc3)c3ccccc3S2)cc1OC (centres undefined) | / | -42% | / | / | 0% | /
CC(C(=O)NC(N)=O)N1C(=O)NC(c2ccccc2)(c2ccccc2)C1=O (centres undefined) | 0% | / | / | 2% | -1% | -3%
Cc1c(C(=O)N2CCOCC2)oc2ccc(S(=O)(=O)N3CCCC3)cc12 | / | 2% | 0% | 0.016µM* | -6% | ?
CS(=O)(=O)n1nc(OC(=O)c2cc(Br)ccc2Cl)cc1N | 2% | 6% | 1% | 1% | ? | -3%
O=C(Cc1c(Cl)cccc1Cl)OCc1ccccn1 | 23µM* | / | / | 25% | ? | 25%
Cc1csc(NC(=O)c2cccn2C)n1 | ? | 16µM* | ? | 2.2µM* | 8.5µM* | 3.5µM*
CCOC(=O)C1CCCN(C(=O)c2ccc(NC(=O)c3nsc4ccccc34)cc2)C1 (centres undefined) | / | / | / | / | 12µM* | /
COc1ccc(-c2csc(C3=C(O)CN(CCCN4CCCC4=O)C3=N)n2)cc1OC | 1% | ? | 7% | 13% | 8.5µM* | -3%
N#CC1=C(N)Oc2n[nH]c(-c3ccccc3)c2C1c1cccnc1 (centres undefined) | 0% | 3.5µM* | -3% | 13% | 5% | 3%
CC(C)OC(=O)[C@@H]1CC[C@H](C)[C@@H](CCC[C@@H]2C[C@@H](O)C[C@H](CC#N)O2)O1 | / | 8% | 2% | / | / | /
COC(=O)Cc1csc(NC(=O)c2ccc3ncsc3c2)n1 | 16% | / | / | ? | 24µM* | 21%
CCOC(=O)c1cccc(C2=CC(=O)CC(C)(C)C2)c1 | 2% | / | / | 0% | -12% | 2%
Cc1cccc(C)c1OCC(=O)N(Cc1ccc(Cl)cc1)C1CCS(=O)(=O)C1 (centres undefined) | 0% | / | / | 0% | -2% | 3%
Cc1ccc2nc(COc3ccc(Cl)cc3)cc(=O)n2c1 | 23% | 13µM* | 3% | 1.3µM* | ? | 3.5µM*
SMILES | ELG1 genotox | SMN2 splice enh | Luc counter | Rab9 prom act | FLuc counter | NPC1 prom act
CCOc1ccc(NC(=S)NC(=O)c2ccco2)cc1 | 16% | / | / | 1.4µM* | 11µM* | 2µM*
O=C(Nc1ccc(OCc2cc(=O)n3c4c(sc3n2)CCCC4)cc1)c1cccc(F)c1 | / | -7% | / | / | -1% | /
COc1cc(SC)ccc1C(=O)Nc1ncc(C)s1 | ? | 1.3µM* | -2% | 0.45µM* | 0.13µM* | ?
CCc1nnc(NS(=O)(=O)c2ccc(NC(=O)c3ccc(Cl)cc3)cc2)s1 | -6% | -12% | 3% | -1% | 19µM* | -1%
Cc1cc(C)n(CCOC(=O)c2sc3ccccc3c2Cl)n1 | 11% | -11% | -3% | 3% | 8.5µM* | -2%
CCS(=O)(=O)N1CCC2(CC1)OC(=O)C(C)=C2C(=O)NCc1ccc(OC)c(OC)c1 | / | / | / | / | 2% | /
CCOC(=O)COc1ccc(Br)cc1/C=C1\SC(N)=NC1=O | 3% | / | / | 7% | 0% | 0%
COc1ccccc1CNC(=O)C(C)n1nc(C)n2c(cc3occc32)c1=O (centres undefined) | 1% | / | / | -3% | 1% | 1%
COC(=O)C1(C(=O)OC)CC2=CCC3C(=O)N(c4ccccc4)C(=O)C3C2Cc2ccccc2[C@@H]1C[N+](=O)[O-] (some centres undefined) | / | 3% | 2% | / | / | /
Cn1cc(/C=N\NC(=O)c2cccs2)c2ccccc21 | 11µM* | 14µM* | -3% | 2.2µM* | ? | ?
CCOc1cc(C(=O)Nc2cc3c(cc2N2CCCC2)n(C)c(=O)c(=O)n3C)cc(OCC)c1OCC | / | 1% | / | / | -19% | /
COc1ccc(NC(=O)Nc2ccc3oc(C)nc3c2)cc1 | ? | / | -2% | ? | 12µM* | 30%
COc1ccc(-n2ncc3c(N(C)C4CCCCC4)ncnc32)cc1 | ? | / | / | -10% | 0.17µM* | -16%
Cc1cc(C)cc(NC(=O)C(=O)NCCc2sc(-c3cccc(F)c3)nc2C)c1 | / | / | / | / | -3% | /
O=C(COc1ccccc1[N+](=O)[O-])N(Cc1cccc(Br)c1)C1CCS(=O)(=O)C1 (centres undefined) | -5% | / | / | 0% | -1% | 9%
CC(C)COc1ccc(/C(=N/O)c2ccccc2)cc1 | ? | -14% | 19% | 22% | 17µM* | 20%
Oc1ccc(Cn2c(-c3ccc(O)cc3)nc3ccccc32)cc1 | / | -6%[9.22 µM] | -7%[7.66 µM] | / | / | /
CCOc1ccc(OCCSc2nnnn2-c2ccccc2)cc1 | 6% | / | 1% | 6% | ? | 9%
O=C(Nc1nccs1)c1ccc(N2C(=O)C3CCCCC3C2=O)cc1 (centres undefined) | ? | 23% | -4% | 16% | 21µM* | 11%
CCOC(=O)C1CCCN(C(=O)CN2C(=O)/C(=C/c3ccc(OC)cc3)Oc3ccccc32)C1 (centres undefined) | -15% | -50% | -5% | -1% | 15µM* | 0%
CC(Nc1ncnc2c1cnn2-c1cccc(Cl)c1)c1ccccc1 (centres undefined) | / | / | / | / | 24µM* | /
O=C(Oc1ccc2ccc(=O)oc2c1)c1ccccc1 | 3% | / | / | -1% | ? | 1%
O=C(c1ccc2oc(CCc3ccccc3)nc2c1)N1CC[C@H](O)C1 | ? | / | / | 1.4µM* | ? | 3.5µM*
O=C(NC1(C(F)(F)F)C(=O)Nc2c1c(=O)[nH]c(=O)n2-c1ccc(Cl)cc1)c1ccccc1F (centres undefined) | / | / | / | / | 5% | /
COCCNC(=O)c1c(C)oc2nc(C)nc(N3CCOCC3)c12 | / | / | / | / | 0% | /
CCOC(=O)c1sc(NC(=O)CSc2ncn(-c3ccccc3)n2)nc1C | 0% | -2% | 3% | 0% | 1% | -1%
